Data published in PubChem BioAssay (Tox21).
Results filed as inconclusive are left out. The source made the active and inactive calls. Unless noted, the call rests on the fitted dose curve; in most records, active means well fitted curve in the direction sought with a large enough effect in the repeat runs; inconclusive means weak or mixed curves; inactive means no such curve, though single readings can be large; an effect the other way counts as inactive or inconclusive.

Key:
[1] = qHTS assay to identify small molecule agonists of the vitamin D receptor (VDR) signaling pathway - cell viability counter screen (AID 743224); further: series mostly up to about 63 µM; on the % scale 0 is the no-effect control and ±100 the full control effect; nearly all actives have a fitted effect of over 50% in size
How it was run: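 Cells: VDR-bla, 2,000/well, settled 4 h. Treatment: compounds in DMSO, 16 h, 37C/5% CO2. Readout: CellTiter-Glo luminescence after 30 min RT.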

[2] = qHTS assay to identify small molecule antagonists of the vitamin D receptor (VDR) signaling pathway - cell viability counter screen (AID 743225); further: on the % scale 0 is the no-effect control and ±100 the full control effect; nearly all actives have a fitted effect of over 50% in size
How it was run: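 VDR-UAS-bla HEK 293T cells were plated and incubated 4 h at 37C, then dosed with compound plus 3 nM (final) 1-alpha,25-dihydroxyvitamin D3 for 16 h. After the 2 h beta-lactamase read, viability in the same wells was read as CellTiter-Glo luminescence after 30 min at room temperature.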

[3] = qHTS assay to identify small molecule agonists of the NFkB signaling pathway (AID 1159509; active means well fitted curve in the direction sought with a large enough effect in the signal ratio in the repeat runs, not every such curve was filed as active; the % refers to the signal ratio; further: series mostly up to about 61 µM; on the % scale 0 is the no-effect control and ±100 the full control effect)
How it was run: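 Pathway activation was measured in ME-180 cells stably expressing beta-lactamase under NF-kB response element control. Substrate cleavage was read as the 460/530 nm emission shift after 5 hr compound incubation.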

[4] = qHTS assay to identify small molecule agonists of the NFkB signaling pathway - cell viability counter screen (AID 1159515; calls by dose curve; further: series mostly up to about 61 µM; on the % scale 0 is the no-effect control and ±100 the full control effect; nearly all actives have a fitted effect of over 55% in size)
How it was run: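 Cells are seeded (2,000 NFkB-bla ME-180 per well), rested overnight, and dosed with DMSO-dissolved compounds for 5 hr at 37 C. Viability is then read by CellTiter-Glo luminescence after 30 min at room temperature.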

[5] = qHTS assay to identify small molecule agonists of the endoplasmic reticulum stress response signaling pathway (AID 1159516; active means well fitted activation curve with a large enough effect in the signal ratio in the repeat runs, not every such curve was filed as active; the % refers to the signal ratio; further: on the % scale 0 is the no-effect control and ±100 the full control effect)
How it was run: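 Cells are seeded at 1,500 per well and incubated overnight. Compounds in DMSO are added for 5 hr at 37 C, then beta-lactamase FRET substrate for 2 hr at room temperature, and fluorescence at 460 and 530 nm is measured.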

[6] = qHTS assay to identify small molecule agonists of the endoplasmic reticulum stress response signaling pathway - cell viability counter screen (AID 1159517; calls by dose curve;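 further: HeLa cells carrying an ER stress response element beta-lactamase reporter; series mostly up to about 61 µM; on the % scale 0 is the no-effect control and ±100 the full control effect; nearly all actives have a fitted effect of over 50% in size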)
How it was run: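 In parallel with the ESRE reporter read, cytotoxicity was scored by CellTiter-Glo luminescence (30 min, room temperature) on HeLa ESRE-bla cells dosed for 5 hr.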

[7] = qHTS assay to identify small molecule antagonists of the retinoid-related orphan receptor gamma (ROR-gamma) signaling pathway - cell viability counter screen (AID 1159520); further: on the % scale 0 is the no-effect control and ±100 the full control effect; nearly all actives have a fitted effect of over 50% in size
How it was run: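 Tet-on ROR gamma CHO cells were given compounds for 2 hr, then doxycycline hyclate at 1 uM final, and incubated 16 hr at 37 C. Viability was measured as ATP content by CellTiter-Glo luminescence.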

[8] = molecular target: Nuclear receptor ROR-gamma (Homo sapiens) (UniProt P51449); experiment: qHTS assay to identify small molecule antagonists of the retinoid-related orphan receptor gamma (ROR-gamma) signaling pathway (AID 1159521)
How it was run: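 Tet-on ROR-gamma CHO cells with ROR response element-luciferase reporter; compounds added 2 hr before 1 uM doxycycline induction, then 16 hr at 37 C. Antagonism scored as decreased ONE-Glo luminescence.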

[9] = qHTS assay to identify small molecule agonists of the AP-1 signaling pathway - cell viability counter screen (AID 1159525; calls by dose curve; further: nearly all actives have a fitted effect of over 55% in size)
How it was run: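 Same-well cytotoxicity counter screen of the Tox21 10K library in ME-180 cells. The readout is ATP-dependent luminescence after 5 h compound treatment. Data are normalised to DMSO and tetra n-octyl ammonium bromide controls.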

[10] = qHTS assay to identify small molecule agonists of the AP-1 signaling pathway (AID 1159526; calls by dose curve; further: on the % scale 0 is the no-effect control and ±100 the full control effect)
[11] = molecular target: Retinoic acid receptor RXR-alpha (Homo sapiens) (UniProt P19793); experiment: qHTS assay to identify small molecule agonists of the RXR signaling pathway (AID 1159527; calls by dose curve; further: on the % scale 0 is the no-effect control and ±100 the full control effect; nearly all actives have a fitted effect of over 35% in size)
How it was run: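 GeneBLAzer RXR-alpha-UAS-bla HEK 293T cells in 2% charcoal-stripped FBS medium were exposed to compounds for 16 hr at 37 C in agonist mode. Beta-lactamase reporter read as 460/530 nm FRET ratio after 2 hr substrate loading.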

[12] = qHTS assay to identify small molecule agonists of the RXR signaling pathway - cell viability counter screen (AID 1159529)
How it was run: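 RXR-alpha-UAS-bla HEK 293T cells in medium with 2% charcoal-stripped FBS were pre-incubated 5 hr, then compound-treated 16 hr at 37 C. Viability was read by CellTiter-Glo luminescence in the same wells as the beta-lactamase assay, with tetraoctyl ammonium bromide as positive control.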

[13] = qHTS assay to identify small molecule antagonists of the retinoid acid receptor (RAR) signaling pathway - cell viability counter screen (AID 1159551); further: on the % scale 0 is the no-effect control and ±100 the full control effect; nearly all actives have a fitted effect of over 35% in size
How it was run: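 Cells (C3RL4) are plated, incubated overnight, dosed with compound in DMSO, then given retinol at 1 uM final. After 6 h at 37 C, CellTiter-Glo is added and luminescence read following 30 min at room temperature.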

[14] = qHTS assay to identify small molecule antagonists of the retinoic acid receptor (RAR) signaling pathway (AID 1159552)
How it was run: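 Retinol signaling pathway inhibitors screened in C3RL4 RARE-luciferase reporter cells seeded overnight at 37 C, then compounds added with 1 uM (final) retinol as pathway substrate. After 6 hr at 37 C, luciferase luminescence read after 30 min at room temperature.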

[15] = qHTS assay to identify small molecule agonists of the retinoic acid receptor (RAR) signaling pathway (AID 1159553); further: on the % scale 0 is the no-effect control and ±100 the full control effect
How it was run: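 Seed C3RL4 reporter cells at 1,000 per well and incubate overnight at 37 C. Add compounds in DMSO, incubate 6 hr. Add luciferase reagent, wait 30 min at room temperature, read luminescence.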

[16] = qHTS assay to identify small molecule antagonists of the estrogen related receptor (ERR) signaling pathway from Tox21 library - cell viability counter screen (AID 1224834); further: on the % scale 0 is the no-effect control and ±100 the full control effect; nearly all actives have a fitted effect of over 30% in size
How it was run: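 ERR cells, 2,000/well; 6 h settle at 37 C/5% CO2; pin-tool compound transfer in DMSO; 17.5 h at 37 C; CellTiter-Fluor, 30 min; fluorescence intensity.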

[17] = molecular target: Luciferin 4-monooxygenase (Photinus pyralis) (UniProt P08659); experiment: qHTS assay to identify small molecule inhibitors of firefly luciferase (AID 1224835); further: nearly all actives have a fitted effect of over 25% in size; further: potency means the concentration at half of the fitted maximal effect
How it was run: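 Biochemical qHTS: compounds run as interplate titrations against purified firefly enzyme, with D-luciferin and ATP each at its KM concentration. Light output recorded by CCD imaging.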

[18] = qHTS assay to identify small molecule agonists of the constitutive androstane receptor (CAR) signaling pathway - cell viability counter screen (AID 1224836); further: series mostly up to about 92 µM; on the % scale 0 is the no-effect control and ±100 the full control effect; nearly all actives have a fitted effect of over 45% in size
How it was run: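 HepG2 cells stably carrying hCAR and a CYP2B6-2.2kb reporter; 15-concentration compounds plus PK11195 (final 0.75 uM), 23 hr at 37 C/5% CO2. Viability read by CellTiter-Fluor fluorescence.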

[19] = qHTS assay to identify small molecule antagonists of the constitutive androstane receptor (CAR) signaling pathway - cell viability counter screen (AID 1224837); further: series mostly up to about 92 µM; on the % scale 0 is the no-effect control and ±100 the full control effect; nearly all actives have a fitted effect of over 45% in size
How it was run: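 Viability was measured with CellTiter-Fluor in a HepG2 line carrying stably transfected hCAR and a CYP2B6-2.2kb construct. Cells were exposed for 23 hr at 37 C to 15 compound concentrations with 50 nM CITCO as agonist.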

[20] = molecular target: Nuclear receptor subfamily 1 group I member 3 (Homo sapiens) (UniProt Q14994); experiment: qHTS assay to identify small molecule antagonists of the constitutive androstane receptor (CAR) signaling pathway (AID 1224838);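 further: HepG2 cells stably expressing hCAR with CYP2B6 luciferase reporter stimulated by CITCO; on the % scale 0 is the no-effect control and ±100 the full control effect; nearly all actives have a fitted effect of over 40% in size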
How it was run: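 Antagonist mode used CITCO at a final 50 nM to activate CAR in human hepatoma HepG2 cells carrying stable hCAR and a 2.2 kb CYP2B6 promoter-luciferase construct. Compounds were tested at 15 concentrations over 24 h, with luminescence as the end point.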

Luciferin 4-monooxygenase (Photinus pyralis), sequence (P08659 whole entry, looked up): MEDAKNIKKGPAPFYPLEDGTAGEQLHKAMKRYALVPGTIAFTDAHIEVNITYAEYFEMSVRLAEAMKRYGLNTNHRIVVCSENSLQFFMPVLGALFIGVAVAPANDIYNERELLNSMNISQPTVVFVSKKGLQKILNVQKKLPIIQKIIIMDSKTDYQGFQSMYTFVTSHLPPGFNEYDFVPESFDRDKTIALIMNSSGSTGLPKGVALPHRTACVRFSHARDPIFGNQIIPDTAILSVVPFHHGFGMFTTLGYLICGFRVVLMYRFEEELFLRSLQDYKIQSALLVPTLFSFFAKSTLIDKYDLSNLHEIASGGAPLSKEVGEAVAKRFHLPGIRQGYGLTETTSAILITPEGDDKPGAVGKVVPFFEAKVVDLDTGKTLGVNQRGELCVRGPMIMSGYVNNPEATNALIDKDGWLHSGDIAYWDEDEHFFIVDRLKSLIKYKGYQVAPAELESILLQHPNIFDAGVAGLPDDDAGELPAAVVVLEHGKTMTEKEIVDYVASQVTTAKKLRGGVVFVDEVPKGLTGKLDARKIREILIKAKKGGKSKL
Retinoic acid receptor RXR-alpha (Homo sapiens), sequence (P19793 whole entry, looked up): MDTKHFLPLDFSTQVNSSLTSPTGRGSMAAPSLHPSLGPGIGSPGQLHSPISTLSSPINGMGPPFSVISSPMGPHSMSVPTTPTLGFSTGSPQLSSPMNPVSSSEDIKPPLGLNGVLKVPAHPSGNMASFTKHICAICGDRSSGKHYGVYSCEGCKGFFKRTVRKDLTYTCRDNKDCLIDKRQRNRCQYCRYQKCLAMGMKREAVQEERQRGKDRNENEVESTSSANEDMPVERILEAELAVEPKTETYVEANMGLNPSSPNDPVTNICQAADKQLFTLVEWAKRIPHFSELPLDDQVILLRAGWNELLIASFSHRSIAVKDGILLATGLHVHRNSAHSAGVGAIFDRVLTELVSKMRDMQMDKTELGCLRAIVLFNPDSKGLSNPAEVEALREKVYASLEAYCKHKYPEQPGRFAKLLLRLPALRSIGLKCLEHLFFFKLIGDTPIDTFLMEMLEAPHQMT
Nuclear receptor subfamily 1 group I member 3 (Homo sapiens), sequence (Q14994 whole entry, looked up): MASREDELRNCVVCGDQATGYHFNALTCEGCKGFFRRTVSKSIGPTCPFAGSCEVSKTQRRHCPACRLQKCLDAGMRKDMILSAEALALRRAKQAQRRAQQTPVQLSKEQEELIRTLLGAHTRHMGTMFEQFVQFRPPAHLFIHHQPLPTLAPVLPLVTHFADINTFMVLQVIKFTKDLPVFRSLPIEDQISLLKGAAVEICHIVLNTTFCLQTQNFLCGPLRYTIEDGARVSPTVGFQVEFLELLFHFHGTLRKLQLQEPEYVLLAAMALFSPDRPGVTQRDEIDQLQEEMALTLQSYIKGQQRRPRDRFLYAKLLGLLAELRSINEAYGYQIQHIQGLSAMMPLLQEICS

N[C@@H](Cc1ccc(O)cc1)C(=O)O
inactive: activity change, negative = cytotoxicity [1] 18.1% [at 13.2 µM] | viability change, negative = cytotoxic [2] 7.41% [at 6.95 µM] | activation [3] -0.279% [at 6.95 µM] | activity, negative = cytotoxic [4] 9.74% [at 6.95 µM] | activation [5] -0.0263% [at 6.95 µM] | activity change, negative = cytotoxicity [6] 2.71% [at 6.95 µM] | activity, negative = cytotoxicity [7] 1.78% [at 8.39 µM] | activity change, negative = inhibition [8] 1.55% [at 8.39 µM] | viability change, negative = cytotoxic [9] 1.17% [at 6.97 µM] | activation [10] -1.16% [at 6.97 µM] | activation [11] 0.71% [at 6.98 µM] | activity change, negative = cytotoxicity [12] 2.08% [at 6.97 µM] | activity change, negative = cytotoxicity [13] -0.852% [at 8.39 µM] | activity, negative = inhibition [14] 7.5% [at 8.39 µM] | activation [15] 0.0879% [at 8.36 µM] | viability change, negative = cytotoxic [16] 1.55% [at 8.39 µM] | activity change, negative = inhibition [17] 1.38% [at 10.5 µM] | viability change, negative = cytotoxic [18] -0.95% [at 8.39 µM] | activity change, negative = cytotoxicity [19] 8.2% [at 8.39 µM] | activity, negative = inhibition [20] -4.54% [at 8.39 µM]

CC(=O)CC(=O)Nc1ccc(C)cc1C
inactive: outcome [1] | outcome [2] | outcome [3] | outcome [4] | outcome [5] | outcome [6] | outcome [7] | outcome [8] | outcome [9] | outcome [10] | Potency [11] | outcome [12] | outcome [13] | outcome [14] | Potency [15] | outcome [16] | Potency [17] | outcome [18] | outcome [19] | Potency [20]

OC1OCCOC1O (stereo not given)
inactive: outcome [1] | outcome [2] | outcome [3] | outcome [4] | outcome [5] | outcome [6] | outcome [7] | outcome [8] | outcome [9] | outcome [10] | Potency [11] | outcome [12] | outcome [13] | outcome [14] | Potency [15] | outcome [16] | Potency [17] | outcome [18] | outcome [19] | Potency [20]

CC/C=C\CCOC(=O)c1ccccc1O
inactive: outcome [1] | outcome [2] | outcome [3] | outcome [4] | outcome [5] | outcome [6] | outcome [7] | outcome [8] | outcome [9] | outcome [10] | Potency [11] | outcome [12] | outcome [13] | outcome [14] | Potency [15] | outcome [16] | outcome [18] | outcome [19] | Potency [20]
active: Potency [17] 17.8 µM

O=C(O)CNC(=O)CNC(=O)CNC(=O)CSC(=O)c1ccccc1
inactive: outcome [1] | outcome [2] | outcome [3] | outcome [4] | outcome [5] | outcome [6] | outcome [7] | outcome [8] | outcome [9] | outcome [10] | Potency [11] | outcome [12] | outcome [13] | outcome [14] | Potency [15] | outcome [16] | Potency [17] | outcome [18] | outcome [19] | Potency [20]

CSc1cnccn1
inactive: outcome [1] | outcome [2] | outcome [3] | outcome [4] | outcome [5] | outcome [6] | outcome [7] | outcome [8] | outcome [9] | outcome [10] | Potency [11] | outcome [12] | outcome [13] | outcome [14] | Potency [15] | outcome [16] | Potency [17] | outcome [18] | outcome [19] | Potency [20]

CCOc1ccccc1OCC1CNCCO1 (stereo not given)
inactive: outcome [1] | outcome [2] | outcome [3] | outcome [4] | outcome [5] | outcome [6] | outcome [7] | outcome [8] | outcome [9] | outcome [10] | Potency [11] | outcome [12] | outcome [13] | outcome [14] | Potency [15] | outcome [16] | Potency [17] | outcome [18] | outcome [19] | Potency [20]
